{"source": "the antibiotic and cytotoxicity screens of Wong et al. (2023)", "note": "Hit rate of the full screen: of about 39,000 compounds, about 3,300 (8.5%) were called active. Only a selection was taken, and actives are over-represented in it overall."}
{"test_system": "HepG2", "assay": "cytotoxicity call (relative viability < 0.9)", "details": "10 µM"}
{"smiles": "C[C@@H]1CN([C@H](C)CO)C(=O)c2cc(NC(=O)Cc3ccccc3)ccc2O[C@@H](C)CCCCO[C@H]1CN(C)S(=O)(=O)c1ccc(F)cc1", "cytotoxicity call": "inactive"}
{"smiles": "S=c1[nH]nc(C2CCCCC2)[nH]1", "cytotoxicity call": "inactive"}
{"smiles": "CC(C)NC(=O)Nc1ccc2c(c1)C(=O)N([C@@H](C)CO)C[C@H](C)[C@@H](CN(C)C(=O)Nc1ccc(F)cc1)OCCCC[C@H](C)O2", "cytotoxicity call": "inactive"}
{"smiles": "Cc1ccc(S(=O)(=O)Nc2ccc3c(c2)CC(=O)N([C@@H](C)CO)C[C@H](C)[C@@H](CN(C)S(=O)(=O)c2ccc(F)cc2)O3)cc1", "cytotoxicity call": "inactive"}
{"smiles": "C[C@@H]1CN([C@@H](C)CO)C(=O)c2cccc(NC(=O)Nc3cccc4ccccc34)c2O[C@H]1CN(C)S(=O)(=O)c1ccccc1F", "cytotoxicity call": "inactive"}
{"smiles": "Cl.Clc1ccc(Cn2c(CN3CCCC3)nc3ccccc32)cc1", "cytotoxicity call": "inactive"}
{"smiles": "C[C@@H]1CCCCO[C@@H](CN(C)C(=O)Nc2ccc(F)cc2)[C@H](C)CN([C@@H](C)CO)C(=O)c2cc(NC(=O)Nc3ccc(F)cc3)ccc2O1", "cytotoxicity call": "inactive"}
{"smiles": "COc1ccc([Si](C)(C)[C@@H]2[C@@H](CC(=O)N3Cc4ccccc4C[C@H]3CO)O[C@]3(C(=O)N(Cc4ccc(I)cc4)c4ccccc43)[C@H]2C)cc1", "cytotoxicity call": "inactive"}
{"smiles": "C[C@@H]1CN([C@@H](C)CO)C(=O)c2cc(NS(=O)(=O)c3ccc(Cl)cc3)ccc2O[C@H]1CN(C)Cc1ccc(C(F)(F)F)cc1", "cytotoxicity call": "inactive"}
{"smiles": "CC(C)NC(=O)Nc1ccc2c(c1)C(=O)N([C@@H](C)CO)C[C@H](C)[C@H](CN(C)C(=O)NC1CCCCC1)O2", "cytotoxicity call": "inactive"}
{"smiles": "NC(=O)NCCC[C@H](N)C(=O)O", "cytotoxicity call": "inactive"}
{"smiles": "C[C@H]1CCCCO[C@H](CN(C)C(=O)Nc2ccc(F)cc2)[C@@H](C)CN([C@@H](C)CO)C(=O)c2cc(NC(=O)C3CCCCC3)ccc2O1", "cytotoxicity call": "inactive"}
{"smiles": "C[C@@H]1CCCCO[C@H](CN(C)S(=O)(=O)c2ccc(F)cc2)[C@@H](C)CN([C@H](C)CO)C(=O)c2cc(NC(=O)Nc3ccc(C(F)(F)F)cc3)ccc2O1", "cytotoxicity call": "active"}
{"smiles": "COC(=O)C=CC(=O)OC", "cytotoxicity call": "active"}
{"smiles": "C[C@H](CO)N1C[C@H](C)[C@@H](CN(C)C(=O)Nc2cccc3ccccc23)Oc2ccc(NS(=O)(=O)c3ccc(Cl)cc3)cc2CC1=O", "cytotoxicity call": "inactive"}
{"smiles": "C[C@H](CO)N1C[C@H](C)[C@H](CN(C)Cc2ccc(Cl)c(Cl)c2)Oc2ccc(NC(=O)Nc3ccc(C(F)(F)F)cc3)cc2C1=O", "cytotoxicity call": "active"}
{"smiles": "COc1ccc2oc(C(C)=O)cc2c1", "cytotoxicity call": "inactive"}
{"smiles": "COc1ccc(NC(=O)Nc2ccc3c(c2)C(=O)N([C@H](C)CO)C[C@H](C)[C@H](CN(C)CC2CCCCC2)OCCCC[C@H](C)O3)cc1", "cytotoxicity call": "inactive"}
{"smiles": "C[C@@H]1CCCCO[C@@H](CN(C)S(C)(=O)=O)[C@@H](C)CN([C@@H](C)CO)C(=O)c2cc(NS(=O)(=O)c3ccc(F)cc3)ccc2O1", "cytotoxicity call": "inactive"}
{"smiles": "C[C@H](CO)N1C[C@H](C)[C@H](CN(C)S(=O)(=O)c2cccc(F)c2)Oc2ncc(Br)cc2C1=O", "cytotoxicity call": "inactive"}
{"smiles": "C[C@H]1CCCCO[C@H](CN(C)S(=O)(=O)c2ccccc2)[C@@H](C)CN([C@@H](C)CO)C(=O)c2cc(NC(=O)Nc3ccccc3)ccc2O1", "cytotoxicity call": "inactive"}
{"smiles": "Cc1noc(C)c1NC(=O)Nc1ccc2c(c1)C(=O)N([C@@H](C)CO)C[C@@H](C)[C@H](CN(C)Cc1ccc(Cl)c(Cl)c1)OCCCC[C@@H](C)O2", "cytotoxicity call": "active"}
{"smiles": "C[C@@H]1CCCCO[C@H](CN(C)S(=O)(=O)c2ccc(F)cc2)[C@@H](C)CN([C@H](C)CO)C(=O)c2cc(NC(=O)NC3CCCCC3)ccc2O1", "cytotoxicity call": "active"}
{"smiles": "COc1ccc(S(=O)(=O)Nc2ccc3c(c2)C(=O)N([C@H](C)CO)C[C@H](C)[C@H](CN(C)Cc2ccccc2)OCCCC[C@@H](C)O3)cc1", "cytotoxicity call": "inactive"}
{"smiles": "C[C@@H]1CN([C@@H](C)CO)C(=O)c2cccc(NC(=O)c3ccncc3)c2O[C@@H]1CN(C)S(=O)(=O)c1cccs1", "cytotoxicity call": "active"}
{"smiles": "N[C@@H](CSCc1ccccc1Cl)C(=O)O", "cytotoxicity call": "inactive"}
{"smiles": "CN1C(=O)c2cc(NC(=O)Cc3cccs3)ccc2OC[C@H]2O[C@H](CC(=O)NCCCN3CCOCC3)CC[C@H]21", "cytotoxicity call": "inactive"}
{"smiles": "Cc1noc(C)c1S(=O)(=O)Nc1ccc2c(c1)C(=O)N([C@@H](C)CO)C[C@H](C)[C@H](CN(C)C(=O)Nc1ccc(F)cc1)OCCCC[C@H](C)O2", "cytotoxicity call": "inactive"}
{"smiles": "CC=C1C2C=C(C)CC1(N)c1ccc(=O)[nH]c1C2", "note": "(stereo not drawn)", "cytotoxicity call": "inactive"}
{"smiles": "C[C@@H]1CN([C@@H](C)CO)C(=O)c2cc(NC(=O)CCCN(C)C)ccc2O[C@@H]1CN(C)S(=O)(=O)c1ccccc1", "cytotoxicity call": "inactive"}
{"smiles": "C[C@H]1CN([C@@H](C)CO)C(=O)c2cc(NC(=O)Cn3cnnn3)ccc2O[C@@H]1CN(C)Cc1ccc(C(=O)Nc2ccccc2N)cc1", "cytotoxicity call": "inactive"}
{"smiles": "COc1ccc2c3c([nH]c2c1)[C@@H](CO)N(C[C@]13CN(Cc2nccs2)C1)S(=O)(=O)c1ccc(cc1)C", "cytotoxicity call": "inactive"}
{"smiles": "C[C@@H]1CN([C@H](C)CO)C(=O)c2cc(NC(=O)Nc3ccc(C(F)(F)F)cc3)ccc2O[C@@H](C)CCCCO[C@H]1CN(C)S(=O)(=O)c1ccc(Cl)cc1", "cytotoxicity call": "inactive"}
{"smiles": "C[C@H](CO)N1C[C@H](C)[C@@H](CN(C)C(=O)Nc2ccc(F)cc2)OCCCC[C@H](C)Oc2ccc(NS(=O)(=O)c3ccc(Cl)cc3)cc2C1=O", "cytotoxicity call": "inactive"}
{"smiles": "C[C@@H]1CN([C@H](C)CO)C(=O)c2cc(NC(=O)Cc3ccccc3)ccc2O[C@@H](C)CCCCO[C@@H]1CN(C)Cc1ccc2c(c1)OCO2", "cytotoxicity call": "inactive"}
{"smiles": "CC(=O)Nc1ccc(C(=O)NN)cc1", "cytotoxicity call": "inactive"}
{"smiles": "C[C@@H]1CN([C@H](C)CO)C(=O)Cc2cc(NC(=O)NC3CCCCC3)ccc2O[C@H]1CN(C)Cc1ccc(C(F)(F)F)cc1", "cytotoxicity call": "inactive"}
{"smiles": "CN1CCN(S(=O)(=O)c2ccc(CN)cc2)CC1", "cytotoxicity call": "inactive"}
{"smiles": "C[C@@H]1CN([C@@H](C)CO)C(=O)c2cc(NC(=O)Nc3ccc(F)cc3)ccc2O[C@@H](C)CCCCO[C@H]1CN(C)Cc1ccc(C(F)(F)F)cc1", "cytotoxicity call": "active"}
{"smiles": "CCN(CC)CCCC(C)Nc1c2ccc(Cl)cc2nc2ccc(OC)cc12.Cl.Cl", "note": "(stereo not drawn)", "cytotoxicity call": "active"}
{"smiles": "CNC(=O)N1CCN(Cc2cnn(C)c2)C[C@]2(CCCC(=O)N2)C1", "cytotoxicity call": "inactive"}
{"smiles": "COc1ccc([Si](C)(C)[C@H]2[C@H](CC(=O)N3Cc4ccccc4C[C@H]3CO)O[C@@]3(C(=O)N(Cc4cccc(N5C(=O)c6cccc7cccc5c67)c4)c4ccccc43)[C@@H]2C)cc1", "cytotoxicity call": "active"}
{"smiles": "CCCN1C(C)=C(C(=O)OC)[C@@H](c2cccc([N+](=O)[O-])c2)C(C(=O)ON2CCC(c3ccccc3)(c3ccccc3)CC2)=C1C", "cytotoxicity call": "active"}
{"smiles": "C[C@@H]1CN([C@@H](C)CO)C(=O)Cc2cc(NC(=O)CCN3CCOCC3)ccc2O[C@@H]1CN(C)S(=O)(=O)c1ccccc1", "cytotoxicity call": "inactive"}
{"smiles": "Cc1noc(C)c1NC(=O)N(C)C[C@@H]1Oc2ccc(NC(=O)CCN3CCOCC3)cc2CC(=O)N([C@H](C)CO)C[C@@H]1C", "cytotoxicity call": "inactive"}
{"smiles": "Cn1cc(-c2cc3c(N4CCN(c5ncc([C@@](C)(N)c6ccc(F)cc6)cn5)CC4)ncnn3c2)cn1", "cytotoxicity call": "active"}
{"smiles": "C[C@@H]1CCCCO[C@@H](CN(C)C(=O)Nc2ccc(C(F)(F)F)cc2)[C@H](C)CN([C@@H](C)CO)C(=O)c2cc(NS(=O)(=O)c3cccs3)ccc2O1", "cytotoxicity call": "inactive"}
{"smiles": "CCCCC(=O)OCC(=O)[C@]1(O)Cc2c(O)c3c(c(O)c2[C@@H](O[C@H]2C[C@H](NC(=O)C(F)(F)F)[C@H](O)[C@H](C)O2)C1)C(=O)c1c(OC)cccc1C3=O", "cytotoxicity call": "active"}
{"smiles": "COc1ccc2c3c([nH]c2c1)[C@H](CO)N(Cc1ccc(cc1)Cl)C[C@]13CN(CCc2ccccc2)C1", "cytotoxicity call": "active"}
{"smiles": "C[C@@H]1CN([C@@H](C)CO)C(=O)c2cc(NC(=O)C3CCCCC3)ccc2O[C@@H](C)CCCCO[C@H]1CN(C)C(=O)Nc1cccc2ccccc12", "cytotoxicity call": "inactive"}
{"smiles": "CC(C)NCC(O)COc1cccc2[nH]c3ccccc3c12", "note": "(stereo not drawn)", "cytotoxicity call": "active"}
{"smiles": "C[C@@H]1CN([C@H](C)CO)C(=O)Cc2cc(NC(=O)CCCCCC(=O)Nc3ccccc3N)ccc2O[C@H]1CN(C)CC1CCCCC1", "cytotoxicity call": "inactive"}
{"smiles": "CC(=N)NCCCC[C@@H](N)C(=O)O", "cytotoxicity call": "inactive"}
{"smiles": "C[C@@H]1CN([C@H](C)CO)S(=O)(=O)c2ccc(C#CCN(C)C)cc2O[C@H]1CN(C)C(=O)CN(C)C", "cytotoxicity call": "inactive"}
{"smiles": "O=[N+]([O-])c1ccc(/C=C/CN(C/C=C/c2ccc([N+](=O)[O-])cc2)CCCCNS(=O)(=O)c2cccc3cnccc23)cc1", "cytotoxicity call": "inactive"}
{"smiles": "Cc1noc(C)c1S(=O)(=O)Nc1ccc2c(c1)C(=O)N([C@H](C)CO)C[C@@H](C)[C@@H](CN(C)S(=O)(=O)c1ccccc1)O2", "cytotoxicity call": "inactive"}
{"smiles": "C[C@H]1CN([C@@H](C)CO)S(=O)(=O)c2ccc(C#Cc3ccncc3)cc2O[C@@H]1CN(C)S(=O)(=O)c1ccc(F)cc1", "cytotoxicity call": "inactive"}
{"smiles": "COc1ccc([Si](C)(C)[C@@H]2[C@@H](CC(=O)N3Cc4ccccc4C[C@H]3CO)O[C@]3(C(=O)N(Cc4cccc(N5CCC5=O)c4)c4ccccc43)[C@H]2C)cc1", "cytotoxicity call": "inactive"}
{"smiles": "CN(C)CCCNC(=O)C[C@H]1CC[C@@H]2[C@H](COc3ccc(NC(=O)c4ccc5c(c4)OCO5)cc3C(=O)N2C)O1", "cytotoxicity call": "inactive"}
{"smiles": "COc1ccc2c3c([nH]c2c1)[C@H](CO)N(C[C@]13CN(CC2CCCCC2)C1)S(=O)(=O)c1cn(cn1)C", "cytotoxicity call": "inactive"}
{"smiles": "CC(=O)N(O)CCC[C@H]1NC(=O)CNC(=O)CNC(=O)CNC(=O)[C@@H](CCCN(O)C(C)=O)NC(=O)[C@@H](CCCN(O)C(C)=O)NC1=O", "cytotoxicity call": "inactive"}
{"smiles": "C[C@@H]1CN([C@@H](C)CO)S(=O)(=O)c2ccc(C#C[C@@H](C)O)cc2O[C@H]1CN(C)C(=O)Nc1ccccc1", "cytotoxicity call": "inactive"}
{"smiles": "C[C@@H]1CN([C@@H](C)CO)C(=O)Cc2cc(NC(=O)Cc3cn(C)c4ccccc34)ccc2O[C@@H]1CN(C)Cc1ccc(-c2ccccc2)cc1", "cytotoxicity call": "active"}
{"smiles": "COc1ccc(NC(=O)Nc2ccc3c(c2)C(=O)N([C@@H](C)CO)C[C@@H](C)[C@@H](CN(C)Cc2ccc(Cl)c(Cl)c2)OCCCC[C@@H](C)O3)cc1", "cytotoxicity call": "active"}
{"smiles": "C[C@H](CO)N1C[C@H](C)[C@@H](CN(C)C(=O)Nc2ccc(C(F)(F)F)cc2)Oc2ccc(NS(=O)(=O)c3ccc(Cl)cc3)cc2C1=O", "cytotoxicity call": "inactive"}
{"smiles": "CCOC(=O)C(=O)N(C)CC(OC)OC", "cytotoxicity call": "inactive"}
{"smiles": "C[C@@H]1CN([C@H](C)CO)C(=O)c2cc(C#CC3(O)CCCC3)cnc2O[C@@H]1CN(C)S(C)(=O)=O", "cytotoxicity call": "inactive"}
{"smiles": "C[C@H](CO)N1C[C@H](C)[C@@H](CN(C)Cc2ccc(C(F)(F)F)cc2)OCCCC[C@H](C)Oc2ccc(NC(=O)Nc3cccc4ccccc34)cc2C1=O", "cytotoxicity call": "active"}
